MITF inh: blocks human microphthalmia-associated transcription factor. O75030. AlphaScreen MITF homodimerization, bead proximity signal. inhibition, % at 2.6 µM. hit rate 0.91% among 650,000. AID 1259374; in the data active = inhibition above about 50%;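 also: 0% = vehicle wells with protein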
GPR151 ag: activates the human receptor GPR151; Q8TDV0; PathHunter beta-arrestin GPR151 cells, luminescence; activation, % at 11.2 µM; hit rate 1% among 650,000; AID 1508602; in the data active = activation above about 4.9%;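 also: 0% = median of compound wells and 100% = cells with positive control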
FBW7 act: activators of human E3 ligase FBW7; hit rate 0.13% among 650,000; AlphaScreen FBW7–phospho-cyclin E peptide binding, activator screen; Q969H0; normalized activity (activation), % at 26.1 µM; in the data active = normalized activity above about 1.9%;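 also: purified mutant Fbw7 with reduced substrate affinity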
TEAD-YAP block: TEAD-YAP interaction inhibition. HEK-TIYL cells, TEAD-Gal4/YAP UAS-luciferase luminescence. inhibition, % at 9.12 µM. hit rate 1.4% among 640,000. AID 1259422; in the data active = inhibition above about 32%;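 also: 0% = median of test compound wells and 100% = reference inhibitor wells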
GPR151 conf act: confirmation of human GPR151 activators. activation, % at 11.2 µM. 6,700 tested, under 10 active. GPR151 PathHunter beta-arrestin cells, luminescence, 90 min; % of EA-reagent control over plate median. AID 1508609. shares compounds with GPR151 ag;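 active = mean percent activation across replicates above the confirmation screen cutoff of 4.91%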
GPR119 ag: counter-screen for GPR151 activators: effect on human GPR119. shares compounds with GPR151 ag. GPR119 PathHunter beta-arrestin cells, luminescence, 90 min; 0 = compound-well median, 100 = enzyme-acceptor control. activation, % at 11.2 µM. hit rate 0.3% among 6,700. AID 1508611;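 active = mean percent activation in the counterscreen above 29.09%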;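 also: counterscreen on off-target GPR119 to flag nonselective hits from the GPR151 activator screen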
Active calls of the source: *; . = no result given. Only some compounds are listed: those with a hit (about 3.4% of all), similar ones and a draw of the others.

SMILES	MITF inh	GPR151 ag	FBW7 act	TEAD-YAP block	GPR151 conf act	GPR119 ag
COc1ccc(CN2CCN(Cc3cc4ccccc4[nH]3)CC2CCO)cc1C (stereo unspecified)	5	0	0	4	.	.
CC(C)N(C(=O)Cc1csc(NC(=O)Nc2ccc(Cl)cc2)n1)C(C)C	-7	11*	0	5	0	-10
CC(C)C1Oc2ccccc2N(CC(=O)NCCCN2C(C)CCCC2C)C1=O (stereo unspecified)	18	5.0*	0	12	0	-3
O=C(CCc1ccccc1)NN1C(=O)CCC1=O	-2	0	0	-2	.	.
COc1ccc2nc(SC(=O)c3ccccc3Cl)nc(C)c2c1	4	0	0	4	.	.
O=C1CC(N2CCN(C3CCCCC3)CC2)C(=O)N1c1ccc(Cl)cc1 (stereo unspecified)	-15	6.8*	0	-7	1	-2
CCCCCCCC1=NN2C(=N)/C(=C/c3ccc(N(C)C)cc3)C(=O)N=C2S1	17	5.7*	0	-3	0	12
COc1ccc(-c2nc3cc(Cl)ccc3o2)cc1OC	8	5.8*	0	-44	1	-2
CCC1=Nc2cc(C(=O)NCCCN3CCOCC3)ccc2Sc2ccccc21	3	0	0	2	.	.
COc1ccc(S(=O)(=O)NCc2cccnc2)c2ccccc12	10	0	1	1	.	.
CC(C)[C@@H](CO)Nc1ccc2ncc(-c3ccc4ccccc4c3)n2n1	-22	-1	0	14	.	.
O=C(Oc1cccc(NC(=O)c2ccco2)c1)c1ccc(F)c(S(=O)(=O)N2CCOCC2)c1	-14	0	0	2	.	.

Screens deposited in PubChem BioAssay by The Scripps Research Institute Molecular Screening Center.
